The source of these data is PubChem BioAssay (NCATS).

Test [1] in a line: Cell Viability - BJ (AID 421; calls by dose curve;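 further: potency means the concentration at half of the fitted maximal effect; cells exposed to compound for 40 hours at 37 °C before readout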). The conditions noted are these: BJ fibroblast viability, qHTS. Summed up: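 Quantitative HTS: ATP depletion in BJ cells after 40 hr compound exposure in complete culture medium, detected with CellTiter-Glo; AC50 from standard Hill fits.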
Test [2] is described as follows: Cell Viability - Jurkat (AID 426;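 active means dose-dependent loss of cell ATP signal giving a full or clear fitted curve, ranked by lower potency value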; further: potency means the concentration at half of the fitted maximal effect). Conditions: qHTS. Summed up: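 qHTS, 1536-well; Jurkat E6-1, 5000 cells/well, complete medium; cpd 40 hr, 37 °C; CellTiter-Glo 20 min RT; luminescence. AC50 by Hill fit.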
On the technique in general: Quantitative high-throughput screening tests each substance at several concentrations.

Test [3] can be described thus: Cell Viability - Hek293 (AID 427;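 active means compounds whose dose-response curve shows a full or clear partial loss of cell viability, called from curve shape rather than a numeric limit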;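 further: potency means the concentration at half of the fitted maximal effect; cells exposed to compound for 40 hours at 37 °C before reading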). The conditions noted are these: qHTS. Summed up:
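AC50 values derive from Hill-modelled concentration-response of ATP-based luminescence, normalized between DMSO-only and 100 uM tamoxifen controls. Cells were exposed in complete culture medium for 40 hr at 37 °C before detection.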

Test [4] is described as follows: Cell Viability - SK-N-SH (AID 435; calls by dose curve;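 further: potency means the concentration at half of the fitted maximal effect; compound exposure lasted 40 h at 37 °C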). The conditions noted are these: SK-N-SH neuroblastoma cell viability qHTS. Summed up: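 SK-N-SH neuroblastoma cells (1500/well) treated 40 h at 37 °C in complete medium; viability read as cellular ATP by CellTiter-Glo luminescence. Normalized to DMSO and 100 uM tamoxifen; AC50 from Hill fits of qHTS concentration-response.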
Test [5] deals with Mitogen-activated protein kinase 10 (Mus musculus) (UniProt Q61831). Description: JNK3 AlphaScreen Assay (AID 530; active means well fitted curve in either direction with a large enough effect, not every such curve was filed as active;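 further: kinase came from lysate of stimulated human HepG2 cells; signal reports phosphorylation of biotinylated GST-cJun 1-79 at Ser73 with 10 µM ATP; on the % scale 0 is the no-effect control and ±100 the full control effect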). In short, it runs like this: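 Inhibitors reduce antibody binding to phosphorylated biotin-cJun, lowering AlphaScreen luminescence. Lysates from HepG2 cells pre-activated by IL-1beta plus TNF-alpha supplied JNK3; compounds were titrated.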
In general terms: Alpha assays give light when donor and acceptor beads are brought close together.

Test [6] can be described thus: Cell Viability - N2a (AID 540). Further: nearly all actives have a fitted effect of over 45% in size. Further: potency means the concentration at half of the fitted maximal effect.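 On activity change, negative = cytotoxicity: plate controls were DMSO alone for no effect and tamoxifen control for full effect.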 The conditions noted are these: N2a mouse neuroblastoma cell viability; activity change, negative = cytotoxicity: at 92.2 µM (top of the series). In short, it runs like this:
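Luminescent ATP signal (CellTiter-Glo, 20 min at room temperature) served as the viability read-out after N2a cells were treated with compounds for 40 hours at 37 °C. Concentration-response data were fitted to the Hill equation for AC50.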

Test [7] in a line: Cell Viability - H-4-II-E (AID 543). Further: nearly all actives have a fitted effect of over 35% in size. Further: potency means the concentration at half of the fitted maximal effect. Summed up:
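Luminescent ATP signal (CellTiter-Glo) served as the viability read-out, with cytotoxicity seen as a concentration-dependent ATP drop. Cells were treated for 40 hours in complete medium. AC50 values derive from Hill-equation modelling.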

A short description of test [8]: Cell Viability - SH-SY5Y (AID 544). Further: nearly all actives have a fitted effect of over 55% in size. Further: potency means the concentration at half of the fitted maximal effect. The conditions noted are these: SH-SY5Y neuroblastoma cell viability; viability change, negative = cytotoxic: at 92.2 µM (top of the series). In short, it runs like this:
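Luminescent ATP read-out (CellTiter-Glo) measures loss of viable SH-SY5Y neuroblastoma cells after 40 hr compound exposure at 37 °C. AC50 values derive from standard Hill modelling of qHTS concentration-response data.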

The nature of test [9]: Cell Viability - Renal Proximal Tubule (AID 545). Further: nearly all actives have a fitted effect of over 40% in size. Further: potency means the concentration at half of the fitted maximal effect. The conditions noted are these: renal proximal tubule cells viability, primary cells of rat origin; activity change, negative = cytotoxicity: at 91.7 µM (top of the series). Summed up:
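Rat renal proximal tubule primary cells, 1000/well, exposed to compounds for 40 hr at 37 °C in complete medium; cellular ATP read by CellTiter-Glo luminescence. AC50 from concentration-response fitted with standard Hill equation.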

Test [10] is described as follows: Cellular Toxicity (caspase-3) HepG2 (AID 654). Further: potency means the concentration at half of the fitted maximal effect.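 On caspase-3 activation: cells exposed to compound for 16 hours before reading; 0% = DMSO alone and 100% = caspase signal from 100 µM tamoxifen.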 In short, it runs like this:
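Cells plated 5 hr at 37 °C, compound added, incubated 16 hr at 37 °C. Caspase-Glo 3/7 reagent followed, 20 min at room temperature, then luminescence read. Activation scored as signal increase; AC50 from Hill fit.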

Test [11] in a line: Cellular Toxicity (caspase-3) Hek293 (AID 664).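 Further: cells exposed to compound for 16 h at 37 °C before readout.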 Conditions: HEK293 caspase-3 activation, DMSO = 0%, 100 µM tamoxifen = 100%; at 92.2 µM (top of the series). In short, it runs like this:
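Cells plated, 5 hr at 37 °C; compounds added; 16 hr at 37 °C; Caspase-Glo 3/7 reagent, 20 min RT; luminescence read. Activation expressed relative to DMSO and 100 uM tamoxifen, AC50 by Hill model.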

The nature of test [12]: Cellular Toxicity (caspase-3) N2a (AID 665).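 Further: compound exposure lasted 16 h at 37 °C before readout.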 Conditions: Potency: caspase-3 activation. Summed up: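 N2a cells, 1500/well, 5 h settle at 37 °C; cpd 16 h, 37 °C; Caspase-Glo 3/7, 1 h RT; luminescence. Norm: DMSO = 0, 10 uM staurosporine = 100%. AC50, Hill fit.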
The target of test [13] is Cytochrome P450 3A4 (Homo sapiens) (UniProt P08684). Kind of test: qHTS Assay for Inhibitors and Substrates of Cytochrome P450 3A4 (AID 884). Further: nearly all actives have a fitted effect of over 50% in size. Further: potency means the concentration at half of the fitted maximal effect. In short, it runs like this:
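20 nM human CYP3A4 with 25 uM Luciferin-PPXE (at KM) in 200 mM KPO4, preincubated 10 min with compound; NADPH regeneration started a 60 min RT reaction. Luciferin detected by luminescence, normalized to 57 uM ketoconazole as full inhibition.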

Test [14] addresses Peroxisome proliferator-activated receptor alpha (Homo sapiens) (UniProt Q07869). Description: qHTS assay for small molecule agonists of the peroxisome proliferator-activated receptor alpha (PPARalpha) signaling pathway (AID 651778). Further: % of control where 0% means no effect. Conditions: PathHunter PPARalpha complementation, chemiluminescence, 6 h; max response: hits give high values. In short, it runs like this: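 Cells plated at 2,000/well and held overnight at 37 C, 5% CO2, then compound added by pin tool for 6 hr; after PathHunter detection reagent and 60 min at room temperature, chemiluminescence from enzyme complementation was read.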

For test [15], the target named is Cytochrome P450 1A2 (Homo sapiens) (UniProt P05177). Kind of test: p450-cyp1a2 (AID 410; calls by dose curve; further: potency means the concentration at half of the fitted maximal effect). Summed up: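 Luminescent readout of luciferin formed from Luciferin-ME by human CYP1A2; data normalized against complete inhibition by 57 uM furafylline. Enzyme 20nM, substrate 100uM at Km, 100mM KPO4 buffer, 60 min reaction at room temperature.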
Test [16] addresses Cytochrome P450 3A4 (Homo sapiens) (UniProt P08684). Kind of test: qHTS Assay for Activators of Cytochrome P450 3A4 (AID 885). Further: nearly all actives have a fitted effect of over 65% in size. Summed up:
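Quantitative HTS format: compounds preincubated with 20nM human CYP3A4 and Luciferin-PPXE substrate at KM, reaction started by NADPH regeneration, stopped after 60 min, luciferase luminescence read 20 min later.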

In test [17] the target is Cytochrome P450 2D6 (Homo sapiens) (UniProt P10635). Description: qHTS Assay for Inhibitors and Substrates of Cytochrome P450 2D6 (AID 891). Further: potency means the concentration at half of the fitted maximal effect; nearly all actives have a fitted effect of over 60% in size. In short, it runs like this:
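Human CYP2D6 (5 nM) with 30 uM Luciferin-ME EGE (at Km) in 100 mM KPO4, compound preincubated 10 min, then NADPH regeneration system for 60 min at room temperature. Luciferin read by luminescence; normalized to 1.43 uM quinidine.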

The target of test [18] is Cytochrome P450 2C19 (Homo sapiens) (UniProt P33261). Description: qHTS Assay for Inhibitors and Substrates of Cytochrome P450 2C19 (AID 899). Further: potency means the concentration at half of the fitted maximal effect; nearly all actives have a fitted effect of over 60% in size. In short, it runs like this: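 NADPH-dependent conversion of Luciferin-H EGE (10uM, at KM) by 5nM enzyme in 50mM KPO4, 60 min at 37C following 10 min compound preincubation. Stopped with luciferin detection buffer; luminescence read after 20 min.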

The target of test [19] is Cytochrome P450 2C9 (Homo sapiens) (UniProt P11712). Description: qHTS Assay for Inhibitors and Substrates of Cytochrome P450 2C9 (AID 883). Further: potency means the concentration at half of the fitted maximal effect; nearly all actives have a fitted effect of over 60% in size. Summed up:
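A luminogenic readout tracked human CYP2C9 (10nM) converting deoxyluciferin (100uM, at KM) in 25mM KPO4 during 60 min at 37C with regenerated NADPH. Values normalized to 57uM sulphaphenazole as complete inhibition.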

Structures are written as SMILES. Several values for one entry are separate records, joined by “and”; a condition that tells them apart may be missing. Identical values can stand only once. A number with no mark means an inactive call. Results filed as inconclusive are left out. Activity calls are given as the source filed them. Unless noted, the call rests on the fitted dose curve; in most records, active means well fitted curve in the direction sought with a large enough effect; inconclusive means small, poorly fitted or top-dose-only effect, or another doubt; inactive means no such curve, though single readings can be large; an effect the other way counts as inactive or inconclusive.

Chain of Peroxisome proliferator-activated receptor alpha (Homo sapiens) (Q07869 whole entry, looked up): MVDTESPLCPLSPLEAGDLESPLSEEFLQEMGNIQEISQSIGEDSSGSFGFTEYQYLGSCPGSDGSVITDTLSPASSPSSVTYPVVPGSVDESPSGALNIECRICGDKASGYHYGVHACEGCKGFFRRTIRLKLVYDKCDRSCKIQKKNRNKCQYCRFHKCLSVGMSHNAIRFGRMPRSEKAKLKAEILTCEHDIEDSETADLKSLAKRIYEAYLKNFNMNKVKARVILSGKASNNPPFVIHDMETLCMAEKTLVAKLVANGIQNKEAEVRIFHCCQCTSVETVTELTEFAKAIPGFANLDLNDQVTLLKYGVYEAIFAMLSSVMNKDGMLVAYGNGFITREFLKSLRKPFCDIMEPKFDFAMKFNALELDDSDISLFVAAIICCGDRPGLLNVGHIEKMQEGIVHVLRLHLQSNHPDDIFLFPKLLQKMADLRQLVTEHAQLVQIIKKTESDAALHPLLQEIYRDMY
Chain of Cytochrome P450 1A2 (Homo sapiens) (P05177 whole entry, looked up): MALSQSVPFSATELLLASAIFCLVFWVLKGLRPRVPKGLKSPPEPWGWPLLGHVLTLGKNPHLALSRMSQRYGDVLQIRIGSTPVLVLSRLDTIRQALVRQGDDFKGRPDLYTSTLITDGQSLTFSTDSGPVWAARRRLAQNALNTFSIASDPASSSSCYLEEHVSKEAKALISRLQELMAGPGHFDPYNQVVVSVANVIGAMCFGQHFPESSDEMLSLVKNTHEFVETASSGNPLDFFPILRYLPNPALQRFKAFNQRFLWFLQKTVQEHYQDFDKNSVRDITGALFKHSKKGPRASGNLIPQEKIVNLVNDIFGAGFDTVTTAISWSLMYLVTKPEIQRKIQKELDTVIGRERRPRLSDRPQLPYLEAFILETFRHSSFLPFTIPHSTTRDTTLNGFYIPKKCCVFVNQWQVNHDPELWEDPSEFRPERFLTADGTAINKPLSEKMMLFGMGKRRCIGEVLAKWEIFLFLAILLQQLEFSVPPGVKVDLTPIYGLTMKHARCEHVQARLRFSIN
Chain of Cytochrome P450 3A4 (Homo sapiens) (P08684 whole entry, looked up): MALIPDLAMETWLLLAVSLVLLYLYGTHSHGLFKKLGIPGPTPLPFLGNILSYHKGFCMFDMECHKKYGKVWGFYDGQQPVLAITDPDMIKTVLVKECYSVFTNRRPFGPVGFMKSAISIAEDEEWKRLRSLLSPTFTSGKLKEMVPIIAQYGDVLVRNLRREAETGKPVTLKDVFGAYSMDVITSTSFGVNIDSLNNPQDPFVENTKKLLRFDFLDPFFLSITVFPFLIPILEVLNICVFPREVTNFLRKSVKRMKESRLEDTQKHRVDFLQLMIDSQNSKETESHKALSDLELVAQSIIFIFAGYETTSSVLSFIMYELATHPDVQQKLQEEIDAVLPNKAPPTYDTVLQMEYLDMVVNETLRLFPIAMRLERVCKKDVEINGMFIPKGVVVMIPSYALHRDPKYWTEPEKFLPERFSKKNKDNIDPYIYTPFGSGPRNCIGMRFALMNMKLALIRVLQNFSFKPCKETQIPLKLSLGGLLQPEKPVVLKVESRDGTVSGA
Chain of Cytochrome P450 2C9 (Homo sapiens) (P11712 whole entry, looked up): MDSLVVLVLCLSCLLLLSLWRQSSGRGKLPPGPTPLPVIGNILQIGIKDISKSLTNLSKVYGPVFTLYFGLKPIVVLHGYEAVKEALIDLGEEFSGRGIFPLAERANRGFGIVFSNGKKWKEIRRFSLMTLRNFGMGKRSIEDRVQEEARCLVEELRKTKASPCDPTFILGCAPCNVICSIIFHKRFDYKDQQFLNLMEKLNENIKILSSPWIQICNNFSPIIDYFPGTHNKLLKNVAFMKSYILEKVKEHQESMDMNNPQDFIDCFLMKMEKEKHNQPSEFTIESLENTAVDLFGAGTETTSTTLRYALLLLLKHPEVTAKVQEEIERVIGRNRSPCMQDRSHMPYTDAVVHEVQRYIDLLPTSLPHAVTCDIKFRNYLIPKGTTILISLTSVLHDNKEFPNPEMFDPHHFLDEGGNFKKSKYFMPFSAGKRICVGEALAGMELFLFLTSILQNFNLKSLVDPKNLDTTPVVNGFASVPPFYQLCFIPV
Chain of Cytochrome P450 2C19 (Homo sapiens) (P33261 whole entry, looked up): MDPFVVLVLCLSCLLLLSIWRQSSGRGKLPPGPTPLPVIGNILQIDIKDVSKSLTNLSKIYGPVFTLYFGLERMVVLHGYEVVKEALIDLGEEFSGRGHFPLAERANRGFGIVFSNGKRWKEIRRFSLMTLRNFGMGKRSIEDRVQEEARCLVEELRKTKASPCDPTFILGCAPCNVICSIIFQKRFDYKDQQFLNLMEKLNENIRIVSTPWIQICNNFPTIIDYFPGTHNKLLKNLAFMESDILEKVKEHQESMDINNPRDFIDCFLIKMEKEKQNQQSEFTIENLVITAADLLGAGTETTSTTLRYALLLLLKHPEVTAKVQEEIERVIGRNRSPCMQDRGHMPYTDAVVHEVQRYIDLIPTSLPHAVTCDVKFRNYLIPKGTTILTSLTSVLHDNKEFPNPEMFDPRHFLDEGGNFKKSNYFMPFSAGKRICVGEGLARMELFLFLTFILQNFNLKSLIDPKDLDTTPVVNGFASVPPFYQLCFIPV
Chain of Cytochrome P450 2D6 (Homo sapiens) (P10635 whole entry, looked up): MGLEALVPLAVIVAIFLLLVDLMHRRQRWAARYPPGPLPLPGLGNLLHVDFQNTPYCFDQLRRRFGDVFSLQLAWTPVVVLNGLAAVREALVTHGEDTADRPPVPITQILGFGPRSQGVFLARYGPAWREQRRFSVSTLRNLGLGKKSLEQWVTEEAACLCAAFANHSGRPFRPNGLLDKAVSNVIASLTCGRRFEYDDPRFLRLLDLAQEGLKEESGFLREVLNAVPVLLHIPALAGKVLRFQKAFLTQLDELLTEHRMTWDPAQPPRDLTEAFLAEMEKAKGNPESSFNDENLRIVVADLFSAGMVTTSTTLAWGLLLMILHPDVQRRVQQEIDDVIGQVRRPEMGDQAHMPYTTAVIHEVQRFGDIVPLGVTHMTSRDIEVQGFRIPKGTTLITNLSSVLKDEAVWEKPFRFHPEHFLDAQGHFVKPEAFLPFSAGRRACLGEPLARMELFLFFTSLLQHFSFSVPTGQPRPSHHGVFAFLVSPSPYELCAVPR

For the molecule `O=C(/C=C/c1ccc(O)c(O)c1)OC1C[C@](O)(C(=O)O)C[C@@H](O)[C@H]1O` (some centres not stated), the Potency in test [1], in test [2], in test [3] and in [4] was more than 92 µM each time. Besides, the Potency entry in test [5], in [6], in test [7], in test [8], in test [9] and in test [10] was “inactive” in each case. Further, the Potency result in test [12] and in [13] was “inactive” throughout. The caspase-3 activation in [11] is 0.862% and -1.58%. Besides, the max response in test [14] is -2.67% and 0.743%.

With `CCC[C@@H]1C[C@@]1(CCC)C(NC(=O)c1ccccc1)c1cccc(Cl)c1` (some centres not stated), the Potency entry in test [15], in test [5] and in test [16] was “inactive” each time. Besides, the Potency in [17] is 3.16 µM (active).

Take `CCC/C=C(\CCC)C(NC(=O)Cc1ccccc1)c1ccc(C(=O)OC)cc1` (configuration not stated): the Potency in [15] is 15.8 µM (active); in test [13] it was 3.98 µM (active); in [18] it was 2.51 µM (active). Besides, in test [16], the Potency entry was “inactive”.

Consider `OC1c2ccccc2-c2nc3ccccc3cc21` (configuration not stated), for which the Potency in [15] is 0.126 µM (active); in test [17], 20 µM (active). The Potency entry in test [5] and in [16] was “inactive” throughout.

Consider `CCCCCCCC[N+](CCCCCCCC)(CCCCCCCC)CCCCCCCC`, for which the Potency in test [1] is 14.5 µM (active); in test [2], 7.74 µM (active); in [3], 7.17 µM (active); in test [4], 9.44 µM (active); in test [6] it was 3.16 µM (active); in [7], 12.6 µM (active). The Potency in test [8] was 7.94 µM (active); in test [9] it was 10 µM (active); in [10], 12.6 µM (active); in [13] it was 12.6 µM (active). In addition, the Potency result in test [5] and in test [16] was “inactive” in each case. Besides, in test [14], the max response is 6.05%.

For the molecule `CCCC[C@@H]1C[C@H]1C(NC(=O)c1ccco1)c1ccc(Cl)cc1` (some centres not stated), the Potency in [15] is 0.794 µM (active); in [19], 3.98 µM (active). Further, the Potency entry in [13] was “inactive”.

For `COC(=O)c1ccc(C(NC(=O)c2ccccc2)[C@]2(C)C[C@H]2C2CCCCC2)cc1` (some centres not stated), the Potency result in test [15], in test [5] and in test [16] was “inactive” in each case. Besides, the Potency in [18] was 2.51 µM (active).

With `CCC/C=C(\CCC)C(NS(=O)(=O)c1ccc(Cl)cc1)c1ccccc1` (configuration not stated), the Potency in test [15] was 12.6 µM (active); in test [19] it was 2.51 µM (active); in test [13], 7.94 µM (active). Further, the Potency result in [16] is “inactive”.

As for `CN1[C@H]2CC(OC(=O)[C@H](CO)c3ccccc3)C[C@H]1[C@H]1O[C@H]12` (some centres not stated), the Potency in [1], in [2], in test [3] and in test [4] was more than 92 µM in each case. The Potency entry in test [6], in test [7], in test [8], in test [9], in test [10] and in test [12] was “inactive” in each case. Further, in test [11], the caspase-3 activation was -1.68% and 4.08%. For the same molecule, the max response in [14] was -2.4% and 1.32%.
